Bioassay records deposited in PubChem BioAssay by National Center for Advancing Translational Sciences (NCATS).
Shown is part of a subset that was picked to be rich in hits.
Pf Dd2 inh: Plasmodium falciparum Dd2 growth inhibition; P. falciparum Dd2 growth, SYBR Green, 72 h; 120,000 compounds, 4.3% hits; Potency, µM (series often up to 28.9 µM), usual class: inhibitors; active = well fitted inhibition curve with a large enough effect; note: nearly all actives have a fitted effect of over 65% in size
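Infected erythrocytes (Dd2, 0.3% parasitemia, 2.5% hematocrit final) are added to compound in RPMI-1640/Albumax II medium, grown 72 h at 37C in low oxygen, then lysed with saponin/Triton-X containing SYBR Green and read by fluorescence.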
Of the large screens only hits and unclear results are named; the others gave an inactive call.

OCC1(O)CCCN(Cc2ccccc2Cn2cccn2)C1 (stereo not drawn)	none
CC[C@H]1CN(S(=O)(=O)c2ccc(OC)cc2)CC[C@H]1CC(=O)NCc1cccnc1	none
CCOc1ccccc1NC(=O)Cn1cccc1-c1nc(-c2ccc(F)cc2)no1	Pf Dd2 inh 10µM
COc1ccc(-c2cc(N3CCN(C(=O)c4cccc(Br)c4)CC3)n[nH]2)cc1	none
Cn1nc(-c2cccs2)cc1[C@H]1CN2CC[C@H]1C[C@@H]2COC(=O)Nc1cccc(C(F)(F)F)c1	none
Cc1noc(C)c1Cc1ccc(C(=O)N2[C@H]3CC[C@@H]2c2cnc(-c4ccccc4)nc2C3)o1	Pf Dd2 inh 0.63µM
CN(C)C[C@@H]1CN(c2ccccn2)C[C@H]1NC(=O)NC1CCCCC1	none
COC(=O)CNC(=O)c1nc(-c2cc(Cl)cc(Cl)c2)c2ccccn12	none
CCn1ccc2oc(C)c(C(=O)NCc3ccccc3Cl)c2c1=O	none
COc1cccc(-c2ccc(C(=O)NCCCn3ccnc3C(C)C)cn2)c1	none
O=C(NC1CCCC1)C1c2ccccc2C(=O)N(C2CCCC2)C12CCCCC2 (stereo not drawn)	Pf Dd2 inh 10µM
Cc1ccc(CNC(=O)N2CCC(Oc3ncccc3C(=O)N3CCOCC3)C2)cc1 (stereo not drawn)	none
c1ccc(CCN2CCNc3cc(NCCN4CCOCC4)ncc3C2)cc1	none
Fc1ccccc1CN1CCNc2cc(Nc3ccccc3)ncc2C1	none
O=C(NCCC1CCN(C(=O)Nc2ccc(F)cc2F)CC1)c1cccc(F)c1	none
Brc1csc(CN2CCc3nc(Nc4ccccc4)ncc3C2)c1	Pf Dd2 inh 10µM
CCn1nccc1C(=O)N1CCC2(CC1)C(OC)CN2c1cccc(F)c1 (stereo not drawn)	none
O=C([C@@H]1C[C@H](F)CN1S(=O)(=O)c1ccccc1F)N1CCc2ccccc2C1	none
O=C(COc1ccccc1)N[C@H]1CO[C@H]2[C@@H]1OC[C@H]2OC(=O)Nc1ccccc1	none
c1ccc(Nc2cc3c(cn2)CN(Cc2cccs2)CCN3)cc1	Pf Dd2 inh 7.94µM
COc1ccc(C(=O)N2CCCCCCNC(=O)CC2)cc1F	none
COc1ccc(OCC2c3cc(OC)c(OC)cc3CCN2C(=O)COc2ccc(Cl)cc2Cl)cc1 (stereo not drawn)	Pf Dd2 inh 10µM
CC1=Nc2cc(C(=O)NC3CCCC3)ccc2Sc2ccc(Cl)cc21	Pf Dd2 inh 11µM
CN1C(=O)[C@H]2CN(Cc3ccc4[nH]ccc4c3)C[C@H]2C1=O	none
c1ccc(CN2CCNc3cc(Nc4ccc(N5CCOCC5)cc4)ncc3C2)cc1	Pf Dd2 inh 11.2µM
COc1ccc(-n2c(=O)c3c(n2Cc2ccccc2)CN(C(=O)c2cccc(C#N)c2)CC3)cc1	none
CCN1c2cc(C(=O)NCc3ccc(F)cc3Cl)ccc2C(=O)N2CCCCCC21 (stereo not drawn)	none
Cc1cccc(NC(=O)Cn2cccc2-c2nc(-c3ccc(F)cc3)no2)c1C	none
COc1ccc(O[C@H]2COCCN(C(=O)COc3ccccc3)C2)cc1	none
CCCc1noc(-c2cccn3c(CNC(=O)c4ccccc4Cl)nnc23)n1	none
COc1cc2c(cc1OC)C(COc1ccc3c(C)cc(=O)oc3c1)N(C(=O)CC(C)C)CC2 (stereo not drawn)	Pf Dd2 inh 11.2µM
CCc1nc2nccc(-c3ccc(OC)c(OC)c3)n2n1	none
Cc1cc(CN(C)C(=O)CC(c2cccc(O)c2)c2ccccc2Cl)n[nH]1 (stereo not drawn)	none
COc1ccc(-c2noc(-c3cccn3CC(=O)N3CCN(c4ccccc4OC)CC3)n2)cc1F	none
CNc1ccc(-c2nc(-c3ccccn3)no2)cc1[N+](=O)[O-]	none
CC(C)C[C@@H]1N[C@H](C(=O)N2CCN(C)CC2)Cc2cn(Cc3ccccn3)c3cccc1c23	none
COc1ccc(Nc2cc3c(cn2)CN(CCc2ccccc2)CCN3)cn1	none
CN1CCCCCCN(C(=O)Cc2cccnc2)[C@@H]2CCC[C@@H]2C1=O	none
Cc1ccc(CNC(=O)c2ccc3c(c2)CNCCO3)cc1	none
COc1ccc(-c2noc([C@@H]3CCCN3C(=O)c3ccco3)n2)cc1OC	none
CC(=O)Nc1ccc(NC(=O)Cn2cccc2-c2nc(-c3ccc(F)cc3)no2)cc1	none
OC1CCOC2(CCN(Cc3ccc[nH]3)CC2)C1 (stereo not drawn)	none
O=C1NN=C(c2cccnc2)C12CCN([S+](=O)([O-])c1cccc(C(F)(F)F)c1)CC2	none
COCC(=O)N1CCCC(C(=O)NCc2ccccc2OC)CCNC(=O)CC1 (stereo not drawn)	none
COc1ccc([C@H]2CN(C(=O)c3nc(N)nc4c3CCCC4)C[C@@H]2N)cc1	none
CCOC(=O)N1CCC(NC(=O)c2cnn(-c3ccc(OC)cc3)c2C2CCN(C(=O)OC(C)(C)C)CC2)CC1	Pf Dd2 inh 8.9µM
CN1CCN(C2(CNC(=O)c3ccc(C(C)(C)C)cc3)CCCCC2)CC1	none
O=C(NCc1ccc2c(c1)OCO2)c1ccc2c(c1)N(Cc1cccc(Cl)c1)C(=O)c1ccccc1S2	Pf Dd2 inh 10µM
c1ccc(Cc2nnc([C@H]3CCN(C4CCCCC4)C3)o2)cc1	none
COC1CN(c2cccc(F)c2)C12CCN(C(=O)NC1CCCCC1)CC2 (stereo not drawn)	Pf Dd2 inh 6.3µM
CCN1c2cc(C(=O)NC3CCCC3)ccc2C(=O)N2CCCCCC21 (stereo not drawn)	none
CC1(C(=O)N2C[C@@H](Oc3cccnc3)C[C@H]2C(=O)N2CCCC2)CCCCC1	none
COc1cc(CN2CCC3(CC2)[C@H](O)C[C@@H]3OCCN)cc(OC)c1	none
COc1ccc(N2CCN(C(=O)CCc3c(C)nc4cc(-c5ccc(Cl)cc5)nn4c3C)CC2)cc1	none
Cc1c(CN2CCN(Cc3cccs3)C(CCO)C2)cnn1C (stereo not drawn)	none
O=C(Cc1cccnc1)N1CCC(N2C(=O)C(OCC3CC3)C23CCCCC3)CC1 (stereo not drawn)	none
COC1CN(c2cccc(F)c2)C12CCN(C(=O)C1CCCCC1)CC2 (stereo not drawn)	Pf Dd2 inh 10µM
COc1ccc(-c2noc([C@@H]3C[C@H](NC(=O)COCC(=O)O)CN3C)n2)cc1	none
Cc1ccc(CN2CCc3nc(Nc4ccc5c(c4)OCCO5)ncc3C2)cc1	none
COCc1noc([C@@H]2CC(F)(F)CN2C(=O)COc2ccccc2)n1	none
CC(C)CCNC(=O)c1ccc2c(c1)N(C)C(=O)c1ccccc1S2	none
COC[C@@H]1CN(C(=O)COc2ccc(Cl)cc2C)C[C@H]1C(N)=O	none
COCCNC(=O)[C@@H]1CCC[C@@H](NC(=O)C(C)(C)C)CN(C)C(=O)C1	none
O=C(NC1CCCC1)c1ccc2c(c1)N(Cc1ccccc1)C(=O)c1ccccc1S2	none
O=C(Cc1cccc(Cl)c1)N1CCn2c(nn(-c3ccc(F)cc3)c2=O)C1	none
Cc1noc(C)c1-c1cc2cc(CN(C)C)oc2c(-c2ccc([S+](C)(=O)[O-])cc2)n1	Pf Dd2 inh 8.9µM
C[C@H]1CN(C(=O)Nc2ccc(F)cc2F)C[C@@H]1c1nc(-c2ccccc2)no1	none
COCCN1CC2(CCCN(C(=O)c3ccccc3-n3cncn3)C2)CCC1=O (stereo not drawn)	none
